Experimental findings from PubChem BioAssay are described below.

Activity calls are given as the source filed them. Unless noted, how the calls were made is not given here.

Test [1] has as its system XIP peptide (Xip251-270) binding. The test can be described thus: XIP fragment 251-270 binding compounds – biochemical, small-molecule microarray, fluorescence 635/667 nm, 0.1 µg/mL protein, primary screen (AID 1182). The following applies: fluorescent protein binding, 635 nm, higher = more signal, called active from +8 up or from −8 down.
Test [2] has as its system XIP peptide (Xip251-270). As to the kind of experiment: compounds binding XIP fragment 251-270 – biochemical, small-molecule microarray, fluorescence 635/667 nm, 0.5 µg/mL protein, primary screen (AID 1183). The following applies: fluorescence 635 nm, higher = more signal.
A short description of test [3]: blood-stage malaria parasite viability loss – strain 3D7, DAPI fluorescence, 100 nL, primary screen (AID 1184).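 Further: parasites grown inside human red blood cells in medium with human serum.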 The note with it: P. falciparum 3D7 growth, 3 d, higher = more signal.
In test [4] the target is Homeobox protein Hox-A13 (Mus musculus) (UniProt Q62424). As to the kind of experiment: disruptors of Hoxa13 oligonucleotide interaction – biochemical, fluorescence polarization, labeled oligonucleotide, primary screen (AID 1185). The note with it: Hoxa13:DNA binding, 15 min, higher = more signal, called active from +8 up or from −8 down. For orientation: In fluorescence polarisation assays a small probe gives low polarisation when free and higher when bound to something large.
Sequence of Homeobox protein Hox-A13 (Mus musculus) (Q62424 whole entry, looked up): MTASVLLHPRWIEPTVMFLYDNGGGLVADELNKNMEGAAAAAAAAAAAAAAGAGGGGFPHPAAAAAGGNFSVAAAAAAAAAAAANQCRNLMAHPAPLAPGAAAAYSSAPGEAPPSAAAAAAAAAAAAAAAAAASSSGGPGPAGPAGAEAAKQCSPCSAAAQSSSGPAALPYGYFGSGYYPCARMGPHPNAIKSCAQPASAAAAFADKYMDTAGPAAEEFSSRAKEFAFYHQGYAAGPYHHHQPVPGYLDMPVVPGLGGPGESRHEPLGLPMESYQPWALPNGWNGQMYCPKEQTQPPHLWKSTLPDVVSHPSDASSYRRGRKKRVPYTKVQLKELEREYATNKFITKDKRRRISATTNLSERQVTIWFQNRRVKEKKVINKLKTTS

Test [5] in a line: blockers of DNA damage checkpoint Chk1 activation – imaging, HeLa, hydroxyurea, phospho-Chk1 antibody, percent positive cells, primary screen (AID 1186). The note with it: hydroxyurea-induced phospho-Chk1 immunofluorescence imaging, higher = more signal.
Test [6] can be described thus: blockers of DNA damage checkpoint Chk1 activation – imaging, HeLa, hydroxyurea, phospho-Chk1 nuclear intensity, primary screen (AID 1187). The note with it: hydroxyurea-induced phospho-Chk1 immunofluorescence imaging, higher = more signal.

Regarding `COCCOC(=O)N1C(=O)[C@@]2(c3cc(C#CCNC(N)=O)ccc31)[C@H](C(=O)N1CCN(c3ncccn3)CC1)[C@H]1C(=O)O[C@H](c3ccccc3)[C@H](c3ccccc3)N1[C@@H]2c1ccc(O)cc1`, the composite z-score in test [1] is -0.417 (inactive); in test [2] it was 0.288. In addition, the z-score in test [3] is 0.614; in test [4], -0.508 (inactive); in test [5] it was -0.171 (inactive); in test [6], -0.206 (inactive).
As for `[N-]=[N+]=NCc1ccccc1[C@H]1OC(c2ccc(OCCCO)cc2)=N[C@@]1(CCS(=O)(=O)c1ccccc1)C(=O)O`, the composite z-score is -0.0179 (inactive) in test [1] and 0.446 in test [2]. The z-score in test [3] is 0.0638; in test [4] it was -5.36 (inactive); in test [5], -0.0059 (inactive); in test [6], -0.587 (inactive).
For `C=CC[C@]1(C(=O)NCC(O)CO)N=C(c2ccc(OCCCO)cc2)O[C@H]1c1ccccc1CN=[N+]=[N-]` (some centres not stated), the figures for the composite z-score in test [1] and in test [2] were 0.513 (inactive) and -0.201, respectively. Moreover, the z-score in test [3] is -2.5; in test [4], -3.62 (inactive); in test [5] it was -0.116 (inactive); in test [6], -0.482 (inactive).
Consider `COc1ccc(CCNC(=O)[C@@]2(c3ccc([N+](=O)[O-])cc3)CC(=O)N(C3CCCCC3)[C@@H]2c2ccc(CO)cc2I)cc1`, for which the composite z-score in test [1] is 0.548 (inactive); in test [2] it was 0.671. The z-score was -1.96 in test [3], -3.27 (inactive) in test [4], 0.129 (inactive) in test [5] and 0.294 (inactive) in test [6].
`C=C(C(=O)CC[C@@H](OC(=O)c1ccccc1-c1ccccc1C(=O)O)c1ccc(CO)o1)C(C)C`: the composite z-score was 0.525 (inactive) in test [1] and 0.434 in test [2]. The z-score in test [3] is 1.88; in test [4] it was -5.42 (inactive); in test [5], 0.762 (inactive); in test [6], 0.478 (inactive).
In the case of `COc1ccc(NN2C(C(O)c3ccccc3)C=CC3C(=O)N(C4CCCCC4)C(=O)C32)cc1` (configuration not stated), the composite z-score in test [1] was 0.387 (inactive); in test [2], 0.745. The z-score in test [3] is -1.08; in test [4], -4.8 (inactive); in test [5] it was 0.329 (inactive); in test [6] it was 0.711 (inactive).
In the case of `CCCC[C@@H](O)C1=C(C)Cn2c(=O)n(-c3ccccc3)c(=O)n2[C@H]1CO`, the composite z-score in test [1] is -0.387 (inactive); in test [2], 0.0389. Moreover, the z-score in test [3] is 0.0686; in test [4] it was -0.901 (inactive); in test [5] it was -0.522 (inactive); in test [6], -0.621 (inactive).
As to `[N-]=[N+]=Nc1ccccc1C[C@@]1(C(=O)NCc2ccccc2)N=C(c2ccc(OCCCO)cc2)O[C@@H]1c1ccccc1`, the composite z-score in test [1] was -0.116 (inactive); in test [2], 0.746. Also, the z-score in test [3] is -2.51; in test [4], -2.4 (inactive); in test [5] it was -0.603 (inactive); in test [6], -0.942 (inactive).
Turning to `C=CC[C@]12N=C(c3ccc(OCCCO)cc3)O[C@H]1c1ccccc1N(CCC)C2=O`, the composite z-score is -0.0641 (inactive) in test [1] and 0.842 in test [2]. For the same molecule, the z-score in test [3] is -2.33; in test [4], -4.5 (inactive); in test [5] it was -0.206 (inactive); in test [6], -0.234 (inactive).
As to `COc1cc2c(cc1O)C(C)N(Cc1sc3ccccc3c1Cl)CC2` (configuration not stated), the composite z-score in test [1] was -0.173 (inactive); in test [2], 0.547. The z-score is -1.37 in test [3], -3.39 (inactive) in test [4], -0.632 (inactive) in test [5] and -0.817 (inactive) in test [6].
As to `C=C(/C=C\CNS(=O)(=O)c1ccc(C)cc1)[C@H](O)[C@H]1CCCN1S(=O)(=O)c1ccccc1[N+](=O)[O-]`, the composite z-score in test [1] is -0.167 (inactive); in test [2] it was -0.167. Also, the z-score in test [3] is -1.8; in test [4], -5.5 (inactive); in test [5], -0.225 (inactive); in test [6], 0.161 (inactive).
As to `C=CCNC(=O)[C@@H]1[C@H]2C(=O)O[C@H](c3ccccc3)[C@H](c3ccccc3)N2[C@H](c2ccc(OCCO)cc2)[C@@]12C(=O)Nc1ccc(C#CCNC(N)=O)cc12`, the composite z-score in test [1] was 2.5 (inactive); in test [2] it was 0.561. Also, the z-score in test [3] was 0.175; in test [4] it was -3.63 (inactive); in test [5] it was 0.286 (inactive); in test [6] it was 0.0132 (inactive).
For the molecule `C=C(C(=O)CC[C@@H](OC(=O)c1ccccc1-c1ccccc1C(=O)O)c1cccc(OCCO)c1)C(C)C`, the composite z-score in test [1] is 0.0145 (inactive); in test [2] it was 0.25. Besides, the z-score in test [3] is -2.01; in test [4], -4.86 (inactive); in test [5], -0.0826 (inactive); in test [6], -0.0465 (inactive).
Take `CC(C)(C)OC(=O)CC[C@@]1(C(N)=O)N=C(c2ccc(OCCCO)cc2)O[C@@H]1c1ccccc1CN=[N+]=[N-]`: the values for the composite z-score in test [1] and in test [2] were -0.015 (inactive) and 0.297, respectively. Moreover, the z-score was 1.1 in test [3], -4.71 (inactive) in test [4], 0.3 (inactive) in test [5] and 0.317 (inactive) in test [6].
In the case of `C=C(COC)/C(=C/C[C@@H](OC(C)=O)c1cccc(OCCO)c1)c1cnc2ccccc2c1`, the composite z-score is 0.281 (inactive) in test [1] and 0.21 in test [2]. Besides, the z-score is -3.1 in test [3], -5.52 (inactive) in test [4], 0.271 (inactive) in test [5] and -0.181 (inactive) in test [6].
`O=C1O[C@H](c2ccccc2)[C@H](c2ccccc2)N2[C@H]1[C@@H](C(=O)Nc1nc3ccccc3s1)[C@]1(C(=O)Nc3ccccc31)[C@H]2c1ccccc1OCCO`: the composite z-score is 1.18 (inactive) in test [1] and 0.758 in test [2]. Also, the z-score was -1.08 in test [3], 2 (inactive) in test [4], 0.153 (inactive) in test [5] and 0.65 (inactive) in test [6].
As for `O=C1NC(=O)C2C1C=CC(C(O)C(O)CO)N2Nc1ccccn1` (configuration not stated), the composite z-score was -0.325 (inactive) in test [1] and 0.129 in test [2]. Further, the z-score is 0.488 in test [3], -0.781 (inactive) in test [4], -0.163 (inactive) in test [5] and -0.239 (inactive) in test [6].
